# How the values were obtained:
# [1] = target: Ribosomal protein S6 kinase beta-1 (Homo sapiens) (UniProt P23443); conditions: at 1 µM
# [2] = target: Ribosomal protein S6 kinase beta-1 (Homo sapiens) (UniProt P23443); conditions: at 10 µM
# [3] = target: Serine/threonine-protein kinase Nek6 (Homo sapiens) (UniProt Q9HC98); conditions: at 1 µM
# [4] = target: Serine/threonine-protein kinase Nek6 (Homo sapiens) (UniProt Q9HC98); conditions: at 10 µM
# [5] = target: Serine/threonine-protein kinase Nek7 (Homo sapiens) (UniProt Q8TDX7); conditions: at 1 µM
# Chain of Serine/threonine-protein kinase Nek7 (Homo sapiens) (Q8TDX7 whole entry, looked up): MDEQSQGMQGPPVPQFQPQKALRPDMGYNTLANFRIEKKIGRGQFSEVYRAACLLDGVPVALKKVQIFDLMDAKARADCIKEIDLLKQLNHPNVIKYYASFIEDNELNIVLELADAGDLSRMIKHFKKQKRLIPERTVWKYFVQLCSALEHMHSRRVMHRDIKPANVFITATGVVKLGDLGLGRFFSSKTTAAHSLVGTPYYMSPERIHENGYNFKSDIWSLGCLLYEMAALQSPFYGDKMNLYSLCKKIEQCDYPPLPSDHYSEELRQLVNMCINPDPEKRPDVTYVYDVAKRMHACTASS
# [6] = target: Serine/threonine-protein kinase Nek7 (Homo sapiens) (UniProt Q8TDX7); conditions: at 10 µM
# [7] = target: T1, Serine/threonine-protein kinase NLK (Homo sapiens) (UniProt Q9UBE8); conditions: at 1 µM
# T1 sequence (whole entry): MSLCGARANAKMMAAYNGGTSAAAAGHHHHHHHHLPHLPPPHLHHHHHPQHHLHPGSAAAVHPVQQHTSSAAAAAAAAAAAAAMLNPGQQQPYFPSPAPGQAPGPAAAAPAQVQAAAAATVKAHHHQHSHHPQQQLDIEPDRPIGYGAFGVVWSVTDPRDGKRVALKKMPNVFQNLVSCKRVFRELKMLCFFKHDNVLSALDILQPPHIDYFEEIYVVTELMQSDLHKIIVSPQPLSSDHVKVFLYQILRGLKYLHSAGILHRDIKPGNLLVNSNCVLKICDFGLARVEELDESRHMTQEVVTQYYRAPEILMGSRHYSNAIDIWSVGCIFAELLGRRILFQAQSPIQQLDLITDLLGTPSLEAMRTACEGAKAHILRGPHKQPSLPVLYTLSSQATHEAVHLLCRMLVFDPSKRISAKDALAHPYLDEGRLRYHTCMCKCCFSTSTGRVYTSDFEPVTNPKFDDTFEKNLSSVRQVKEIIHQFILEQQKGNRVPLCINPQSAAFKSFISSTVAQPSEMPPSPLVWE
# [8] = target: T1, Serine/threonine-protein kinase NLK (Homo sapiens); conditions: at 10 µM
# [9] = target: Serine/threonine-protein kinase PAK 2 (Homo sapiens) (UniProt Q13177); conditions: at 1 µM
# Chain of Serine/threonine-protein kinase PAK 2 (Homo sapiens) (Q13177 whole entry): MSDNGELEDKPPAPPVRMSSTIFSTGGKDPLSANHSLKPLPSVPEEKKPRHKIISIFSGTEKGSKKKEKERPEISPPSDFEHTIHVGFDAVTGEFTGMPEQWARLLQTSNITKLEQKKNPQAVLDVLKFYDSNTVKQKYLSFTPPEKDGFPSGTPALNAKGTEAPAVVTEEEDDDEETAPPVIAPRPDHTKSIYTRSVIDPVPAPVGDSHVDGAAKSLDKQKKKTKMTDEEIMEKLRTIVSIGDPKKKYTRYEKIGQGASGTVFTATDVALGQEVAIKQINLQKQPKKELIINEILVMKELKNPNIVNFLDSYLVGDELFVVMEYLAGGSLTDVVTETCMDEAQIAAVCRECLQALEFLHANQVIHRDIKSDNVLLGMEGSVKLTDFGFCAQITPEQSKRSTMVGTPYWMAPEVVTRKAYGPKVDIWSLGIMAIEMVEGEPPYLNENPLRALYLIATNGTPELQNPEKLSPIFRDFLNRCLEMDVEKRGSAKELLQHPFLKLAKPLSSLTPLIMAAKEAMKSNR
# [10] = target: Serine/threonine-protein kinase PAK 2 (Homo sapiens) (UniProt Q13177); conditions: at 10 µM
# [11] = target: Serine/threonine-protein kinase PAK 4 (Homo sapiens) (UniProt O96013); conditions: at 1 µM
# Chain of Serine/threonine-protein kinase PAK 4 (Homo sapiens) (O96013 whole entry, looked up): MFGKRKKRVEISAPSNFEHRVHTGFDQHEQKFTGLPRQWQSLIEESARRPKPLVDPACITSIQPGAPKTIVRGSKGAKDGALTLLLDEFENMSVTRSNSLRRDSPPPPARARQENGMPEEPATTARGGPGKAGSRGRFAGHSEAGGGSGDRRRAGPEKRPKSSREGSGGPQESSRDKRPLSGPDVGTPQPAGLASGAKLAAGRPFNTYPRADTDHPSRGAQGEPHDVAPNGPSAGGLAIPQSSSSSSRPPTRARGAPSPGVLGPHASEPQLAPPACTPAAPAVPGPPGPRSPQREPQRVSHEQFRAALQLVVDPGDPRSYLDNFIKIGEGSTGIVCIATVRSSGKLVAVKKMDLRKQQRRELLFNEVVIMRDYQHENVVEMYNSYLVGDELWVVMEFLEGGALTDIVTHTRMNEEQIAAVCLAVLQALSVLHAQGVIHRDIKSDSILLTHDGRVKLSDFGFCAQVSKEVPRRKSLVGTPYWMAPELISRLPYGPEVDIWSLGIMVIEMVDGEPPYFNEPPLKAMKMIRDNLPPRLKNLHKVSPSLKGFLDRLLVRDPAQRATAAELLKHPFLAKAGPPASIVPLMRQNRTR
# [12] = target: Serine/threonine-protein kinase PAK 4 (Homo sapiens) (UniProt O96013); conditions: at 10 µM
# [13] = target: Serine/threonine-protein kinase PAK 5 (Homo sapiens) (UniProt Q9P286); conditions: at 1 µM
# [14] = target: Serine/threonine-protein kinase PAK 5 (Homo sapiens) (UniProt Q9P286); conditions: at 10 µM
# [15] = target: Serine/threonine-protein kinase PAK 6 (Homo sapiens) (UniProt Q9NQU5); conditions: at 1 µM
# Chain of Serine/threonine-protein kinase PAK 6 (Homo sapiens) (Q9NQU5 whole entry, looked up, the tested form may be a part): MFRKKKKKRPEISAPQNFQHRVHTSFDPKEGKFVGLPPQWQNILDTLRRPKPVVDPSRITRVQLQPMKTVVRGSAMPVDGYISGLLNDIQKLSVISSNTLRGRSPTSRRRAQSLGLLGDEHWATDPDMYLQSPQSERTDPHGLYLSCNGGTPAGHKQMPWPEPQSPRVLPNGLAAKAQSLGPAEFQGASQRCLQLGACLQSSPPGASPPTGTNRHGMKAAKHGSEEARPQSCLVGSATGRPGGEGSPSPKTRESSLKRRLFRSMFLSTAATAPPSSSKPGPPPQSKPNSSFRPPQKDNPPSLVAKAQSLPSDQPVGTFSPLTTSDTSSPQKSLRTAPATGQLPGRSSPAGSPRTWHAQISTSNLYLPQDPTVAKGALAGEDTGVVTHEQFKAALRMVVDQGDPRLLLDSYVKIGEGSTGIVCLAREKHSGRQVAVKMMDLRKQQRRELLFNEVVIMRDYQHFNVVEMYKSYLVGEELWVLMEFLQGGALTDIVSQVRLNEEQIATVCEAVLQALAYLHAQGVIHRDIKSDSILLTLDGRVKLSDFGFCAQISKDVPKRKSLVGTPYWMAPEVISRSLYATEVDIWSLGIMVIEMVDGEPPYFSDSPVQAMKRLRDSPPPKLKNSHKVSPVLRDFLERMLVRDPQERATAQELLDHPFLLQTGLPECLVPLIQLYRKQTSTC
# [16] = target: Serine/threonine-protein kinase PAK 6 (Homo sapiens) (UniProt Q9NQU5); conditions: at 10 µM
# [17] = target: PAS domain-containing serine/threonine-protein kinase (Homo sapiens) (UniProt Q96RG2); conditions: at 10 µM
# [18] = target: Activated CDC42 kinase 1 (Homo sapiens) (UniProt Q07912); conditions: at 1 µM
# Chain of Activated CDC42 kinase 1 (Homo sapiens) (Q07912 whole entry, looked up): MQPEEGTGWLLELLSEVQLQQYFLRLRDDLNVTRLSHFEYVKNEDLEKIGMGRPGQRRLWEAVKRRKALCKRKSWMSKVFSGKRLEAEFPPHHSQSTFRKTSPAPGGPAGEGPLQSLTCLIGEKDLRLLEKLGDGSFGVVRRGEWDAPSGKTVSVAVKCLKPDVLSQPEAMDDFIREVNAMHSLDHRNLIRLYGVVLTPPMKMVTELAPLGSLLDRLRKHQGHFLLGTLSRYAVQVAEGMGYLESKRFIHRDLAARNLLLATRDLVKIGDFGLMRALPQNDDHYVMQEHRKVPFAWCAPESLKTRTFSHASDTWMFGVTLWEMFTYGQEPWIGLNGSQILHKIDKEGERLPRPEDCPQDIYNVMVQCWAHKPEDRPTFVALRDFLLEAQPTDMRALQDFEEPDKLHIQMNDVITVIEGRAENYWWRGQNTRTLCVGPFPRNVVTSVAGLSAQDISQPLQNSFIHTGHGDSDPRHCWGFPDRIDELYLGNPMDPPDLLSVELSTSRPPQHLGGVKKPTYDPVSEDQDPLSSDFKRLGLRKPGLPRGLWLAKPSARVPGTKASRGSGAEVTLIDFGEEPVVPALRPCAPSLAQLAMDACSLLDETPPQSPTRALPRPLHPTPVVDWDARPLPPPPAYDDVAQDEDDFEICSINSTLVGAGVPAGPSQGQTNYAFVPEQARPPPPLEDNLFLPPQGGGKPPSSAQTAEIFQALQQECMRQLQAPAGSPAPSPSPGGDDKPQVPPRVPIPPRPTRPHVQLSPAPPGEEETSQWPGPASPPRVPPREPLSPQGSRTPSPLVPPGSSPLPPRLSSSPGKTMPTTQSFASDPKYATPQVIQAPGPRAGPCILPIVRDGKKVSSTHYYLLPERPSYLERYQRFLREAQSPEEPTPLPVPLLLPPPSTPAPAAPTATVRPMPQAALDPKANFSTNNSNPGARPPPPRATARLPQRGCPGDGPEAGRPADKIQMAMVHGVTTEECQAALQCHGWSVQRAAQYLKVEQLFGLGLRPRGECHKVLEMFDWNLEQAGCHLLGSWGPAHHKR
# [19] = target: Activated CDC42 kinase 1 (Homo sapiens) (UniProt Q07912); conditions: at 10 µM
# [20] = target: ALK tyrosine kinase receptor (Homo sapiens) (UniProt Q9UM73); conditions: at 1 µM
# Chain of ALK tyrosine kinase receptor (Homo sapiens) (Q9UM73 19-1620 limits assumed): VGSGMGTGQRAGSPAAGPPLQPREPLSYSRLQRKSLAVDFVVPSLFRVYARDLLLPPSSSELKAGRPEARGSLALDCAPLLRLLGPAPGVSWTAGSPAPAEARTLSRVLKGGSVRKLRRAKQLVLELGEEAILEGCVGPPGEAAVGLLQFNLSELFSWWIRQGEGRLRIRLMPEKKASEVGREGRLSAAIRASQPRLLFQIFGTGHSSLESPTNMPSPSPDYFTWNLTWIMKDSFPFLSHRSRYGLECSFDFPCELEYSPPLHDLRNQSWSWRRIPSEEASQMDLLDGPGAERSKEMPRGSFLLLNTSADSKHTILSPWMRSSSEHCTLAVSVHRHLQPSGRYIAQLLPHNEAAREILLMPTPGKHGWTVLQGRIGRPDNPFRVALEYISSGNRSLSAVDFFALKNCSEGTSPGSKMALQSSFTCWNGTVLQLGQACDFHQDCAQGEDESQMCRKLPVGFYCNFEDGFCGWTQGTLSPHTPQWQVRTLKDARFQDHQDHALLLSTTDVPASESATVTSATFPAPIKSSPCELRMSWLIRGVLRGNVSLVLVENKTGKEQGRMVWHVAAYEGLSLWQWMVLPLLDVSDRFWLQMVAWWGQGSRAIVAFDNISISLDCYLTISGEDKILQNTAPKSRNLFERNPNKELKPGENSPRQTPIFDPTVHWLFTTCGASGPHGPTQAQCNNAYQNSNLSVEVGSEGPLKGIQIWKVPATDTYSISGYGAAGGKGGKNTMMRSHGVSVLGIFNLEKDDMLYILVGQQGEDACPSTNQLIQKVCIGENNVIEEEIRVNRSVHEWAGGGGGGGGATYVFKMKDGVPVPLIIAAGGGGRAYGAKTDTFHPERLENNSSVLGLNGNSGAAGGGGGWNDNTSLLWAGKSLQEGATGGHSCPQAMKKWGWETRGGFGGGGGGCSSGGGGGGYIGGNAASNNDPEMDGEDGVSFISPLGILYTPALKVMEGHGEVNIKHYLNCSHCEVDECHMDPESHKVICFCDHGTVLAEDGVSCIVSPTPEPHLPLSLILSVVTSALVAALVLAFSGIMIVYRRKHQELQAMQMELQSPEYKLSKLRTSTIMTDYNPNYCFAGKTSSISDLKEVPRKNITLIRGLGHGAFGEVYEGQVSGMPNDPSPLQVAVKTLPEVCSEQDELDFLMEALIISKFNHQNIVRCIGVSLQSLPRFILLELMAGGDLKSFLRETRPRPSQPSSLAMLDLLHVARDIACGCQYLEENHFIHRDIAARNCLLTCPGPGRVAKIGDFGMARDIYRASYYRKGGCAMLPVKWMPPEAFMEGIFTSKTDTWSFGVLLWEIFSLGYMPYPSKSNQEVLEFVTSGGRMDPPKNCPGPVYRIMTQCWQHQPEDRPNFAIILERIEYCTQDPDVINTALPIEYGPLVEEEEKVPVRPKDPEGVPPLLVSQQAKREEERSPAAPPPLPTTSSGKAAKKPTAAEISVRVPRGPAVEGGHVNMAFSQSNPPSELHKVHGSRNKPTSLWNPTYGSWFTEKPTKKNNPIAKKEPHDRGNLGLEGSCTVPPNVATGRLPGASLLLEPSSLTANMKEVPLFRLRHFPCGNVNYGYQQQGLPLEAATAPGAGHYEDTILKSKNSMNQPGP
# Chain of Serine/threonine-protein kinase Nek6 (Homo sapiens) (Q9HC98 whole entry): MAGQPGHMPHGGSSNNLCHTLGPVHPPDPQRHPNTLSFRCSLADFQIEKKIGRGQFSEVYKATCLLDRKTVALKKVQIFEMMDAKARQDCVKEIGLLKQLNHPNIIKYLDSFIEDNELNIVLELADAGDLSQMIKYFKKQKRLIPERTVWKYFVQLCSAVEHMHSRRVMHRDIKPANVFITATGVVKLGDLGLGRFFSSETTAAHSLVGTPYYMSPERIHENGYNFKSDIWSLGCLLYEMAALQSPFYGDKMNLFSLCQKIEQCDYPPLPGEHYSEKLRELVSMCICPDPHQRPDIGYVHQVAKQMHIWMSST
SMILES,residual activity [1] [%],residual activity [2] [%],residual activity [3],residual activity [4] [%],residual activity [5],residual activity [6],residual activity [7] [%],residual activity [8] [%],residual activity [9] [%],residual activity [10] [%],residual activity [11] [%],residual activity [12] [%],residual activity [13] [%],residual activity [14] [%],residual activity [15] [%],residual activity [16] [%],residual activity [17] [%],residual activity [18] [%],residual activity [19] [%],residual activity [20] [%]
Oc1ccc(Nc2nc(-c3ccc(Cl)cc3)cs2)cc1,119,87,116% (inactive),123,110% (inactive),106% (inactive),110,74,105,106,103,98,106,104,109,103,126,89,80,82
CC#CC(=O)Nc1cc2c(Nc3ccc(F)c(Cl)c3)ncnc2cn1,96,98,82% (inactive),91,94% (inactive),100% (inactive),93,79,82,81,99,91,104,107,102,96,99,86,71,81
O=c1c2ccccc2[nH]c(=S)n1CCN1CCC(=C(c2ccc(F)cc2)c2ccc(F)cc2)CC1,79,42,99% (inactive),107,103% (inactive),94% (inactive),111,93,103,103,106,99,84,47,82,41,53,83,70,81
O=C1Nc2cc(Br)ccc2/C1=C1/Nc2ccccc2/C1=N\O,30,29,108% (inactive),106,102% (inactive),85% (inactive),79,85,75,88,30,25,39,55,51,21,115,14,2,35
O=C1NC(=O)c2cc(Nc3ccc(F)cc3)c(Nc3ccc(F)cc3)cc21,81,101,112% (inactive),111,98% (inactive),98% (inactive),92,80,107,79,89,74,98,66,100,64,51,79,34,84
COc1ccc(S(=O)(=O)N(CCO)c2ccccc2CN(C)C/C=C/c2ccc(Cl)cc2)cc1,97,78,110% (inactive),115,106% (inactive),93% (inactive),93,92,97,86,94,93,100,77,105,64,87,68,60,68
CC(C)n1cnc2c(NCc3ccccc3)nc(NCCCO)nc21,105,100,107% (inactive),115,101% (inactive),95% (inactive),95,86,106,100,97,80,108,96,95,72,98,76,58,87
O=C(Nc1cccc(Nc2nccc(Nc3cccc(C(F)(F)F)c3)n2)c1)C1CC1,83,62,107% (inactive),105,103% (inactive),104% (inactive),95,39,116,58,80,34,97,107,90,52,47,25,5,69
O=C(O)c1ccc2c3c1cccc3c(=O)n1c3ccccc3nc21,89,46,109% (inactive),101,114% (inactive),108% (inactive),107,72,101,95,100,98,100,96,91,85,98,94,75,70
Cn1cc(/C=C2\C(=O)Nc3ccc(S(N)(=O)=O)cc32)c2ccccc21,29,11,100% (inactive),112,103% (inactive),89% (inactive),104,84,124,91,28,7,41,26,46,22,71,60,36,56
Cc1ccc(S(=O)(=O)/C=C/C#N)cc1,133,102,99% (inactive),108,114% (inactive),87% (inactive),101,92,107,98,99,95,106,106,95,84,86,81,75,99
O=C1NC(=O)c2c1c1c3ccccc3[nH]c1c1[nH]c3cc(Br)ccc3c21,92,52,121% (inactive),117,103% (inactive),89% (inactive),82,93,122,106,94,92,101,85,77,58,96,64,61,91

# — ChEMBL document CHEMBL2218924, “A broad activity screen in support of a chemogenomic map for kinase signalling research and drug discovery” (Biochem J, 2013)
